IL2 activator: activators of IL-2 | IL-2 activation reporter assay, cell-based qHTS; stimulated with anti-CD3/CD4/CD28 beads; in transgenic mouse T cells | activation, % (series mostly up to about 46 µM) | 360,000 tested, 0.065% active | AID 652025; in the data active = activation above about 50%; inconclusive = mostly about 30% to 49%
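Unstimulated transgenic mouse T cells, 750 per well, received compound and, after 60 minutes, anti-CD3/anti-CD4 bead plus anti-CD28 stimulation. EGFP and DsRed were quantified after 18 hours.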
PKM2 activator: activators of human pyruvate kinase M2. P14618. purified PKM2, Kinase-Glo ATP luminescence, activation; response scale: 0% is enzyme alone, no compound. Potency, µM (highest dose often 57.5 µM), actives largely listed as activators. 260,000 tested, 0.34% active. AID 1631; also: nearly all actives have a fitted effect of over 55% in size
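Kinase-Glo luminescence reports ATP generated from ADP (0.1 mM) and PEP (0.5 mM) by purified hPK-M2 after 1 h at room temperature, pH 7.2 imidazole buffer; intermediate enzyme activity allows detecting inhibitors and activators.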
S-ASM inh: blocks human secretory acid sphingomyelinase. P17405. placental ASM, HMU-PC fluorogenic substrate, 60 min. Potency, µM (top dose mostly 57.5 µM), usual class: inhibitors. 340,000 tested, 0.006% active. AID 504937
Target sequence (P17405 47-631 limits assumed): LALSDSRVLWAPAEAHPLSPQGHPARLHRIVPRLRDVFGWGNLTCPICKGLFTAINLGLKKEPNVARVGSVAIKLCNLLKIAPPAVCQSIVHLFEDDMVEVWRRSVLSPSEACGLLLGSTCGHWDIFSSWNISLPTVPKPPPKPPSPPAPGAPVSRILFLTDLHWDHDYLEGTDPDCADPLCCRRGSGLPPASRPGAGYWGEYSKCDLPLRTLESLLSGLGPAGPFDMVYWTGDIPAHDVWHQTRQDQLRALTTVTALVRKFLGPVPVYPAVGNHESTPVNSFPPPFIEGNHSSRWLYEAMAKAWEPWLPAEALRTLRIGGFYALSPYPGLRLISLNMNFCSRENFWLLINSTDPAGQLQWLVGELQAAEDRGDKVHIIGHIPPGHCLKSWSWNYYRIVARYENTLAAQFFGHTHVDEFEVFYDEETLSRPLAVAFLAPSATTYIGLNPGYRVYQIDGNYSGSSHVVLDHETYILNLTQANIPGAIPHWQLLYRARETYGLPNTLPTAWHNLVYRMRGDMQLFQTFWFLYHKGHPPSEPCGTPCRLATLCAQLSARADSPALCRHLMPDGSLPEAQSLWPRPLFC
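Fluorescence read-out (Ex 386 nm, Em 447 nm) after stopping the reaction at pH 10. Enzyme: ASM from human placenta; substrate HMU-PC0, 9 uM final; 60 min, 37 °C. Compound preincubation 10 min, ambient temperature.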
HeLa tox: reduces HeLa cell viability in PKM2 activator counter-screen | shares compounds with PKM2 activator | HeLa viability, CellTiter-Glo ATP luminescence, 24 h | activity change, negative = cytotoxicity, % at 57.5 µM | 230 tested, under 10 active | AID 1898
A number is an active result; . = inactive; ? = inconclusive; / = no result shown. A selection: hits, their analogues and other compounds. The true share with any hit is near 0.33%. Unless noted, calls follow the shape of the dose curve; as a rule, active = well fitted curve in the direction sought with a large enough effect; inconclusive = small, poorly fitted or top-dose-only effect, or another doubt; inactive = no such curve, though single readings can be large; an effect the other way counts as inactive or inconclusive.

SMILES	IL2 activator	PKM2 activator	S-ASM inh	HeLa tox
Cc1ccc(N/C=C(\C#N)S(=O)(=O)c2ccccc2)cc1	.	.	.	/
CC(=O)N1N=C(c2ccncc2)CC1c1ccccc1O (centres undefined)	.	4.5µM	.	.
O=C(c1csc(Nc2cccc3ccccc23)n1)N1CCCC1	.	.	.	/
Cc1cc(C)nc(N/N=C/C(Cl)=C/c2ccccc2)n1	.	.	.	/
COc1ccccc1Cc1c(-c2ccc(F)cc2)nc2ccc(Cl)cn12	.	/	/	/
COc1cc(/C=N/n2c(C3CCCCC3)n[nH]c2=S)cc(Br)c1O	.	/	.	/
Cc1cccc(C)c1NC(=O)C1CCCNC1 (centres undefined)	.	.	.	/
CCN1C(=O)N/C(=C/c2ccc(C)o2)C1=O	.	?	.	/
Cc1ccc(NS(=O)(=O)c2cc3c4c(cccc4c2)C(=O)NC3=O)cc1C	.	4µM	.	?
C=CCn1c(=O)/c(=C\c2ccsc2)s/c1=C(/C#N)C(=O)NCCN1CCOCC1	.	.	.	/
Cc1ccc(C)c2[nH]c(=O)c(CN(Cc3ccco3)C(=O)Nc3ccccc3)cc12	.	7.9µM	.	?
O=C(c1cccs1)N1N=C(c2ccccc2)CC1c1ccccc1O (centres undefined)	.	.	.	/
O=C(Oc1ccc(-c2cnc3ccccc3n2)cc1)c1cc([N+](=O)[O-])ccc1Cl	.	.	.	/
C/C(CCc1oc2ccccc2c1-c1ccc(C)o1)=N/O	.	.	.	/
CC(=O)c1cccc(NC(=O)CSc2ccc(-c3cccnc3)nn2)c1	.	/	.	/
Fc1ccccc1Cn1nnc2c(-n3ccnc3)ncnc21	.	1.1µM	.	.
Cc1cc(C)nc(NC(=O)c2ccc(Cl)cc2)n1	.	.	.	/
Cc1nnc2ccc(N3CCN(c4ccccn4)CC3)nn12	.	.	.	/
O=C(O)c1ccccc1NS(=O)(=O)c1cccc(C(F)(F)F)c1	.	.	.	/
COc1ccc(CCNc2ccc(S(=O)(=O)N3CCCC3)cc2[N+](=O)[O-])cc1	.	3.2µM	.	.
O=C(Nc1ccccc1)Nc1nc(-c2ccccc2)cs1	.	.	.	/
CC(C)Sc1nc2c([nH]1)c(=N)ncn2Cc1ccccc1	.	14µM	.	.
Cc1cccc(NC(=O)COC(=O)C2C3CC4OC(=O)C2C4C3)c1C (centres undefined)	.	.	.	/
COc1cc2c(s1)c1cnn(Cc3ccccc3F)c(=O)c1n2C	/	/	/	.
O=[N+]([O-])c1ccc(/C=N/n2c(C3CCCCC3)n[nH]c2=S)cc1	.	.	.	/
SMILES	IL2 activator	PKM2 activator	S-ASM inh	HeLa tox
O=S(=O)(c1ccc2ccccc2c1)N1CCN(S(=O)(=O)c2c(F)cccc2F)CC1	.	/	.	?
Cc1cc2c(cc1S(=O)(=O)N(C)Cc1ccccc1)n(C)c(=O)c(=O)n2C	.	.	.	/
CCc1ccccc1NC(=O)c1cc(-c2ccc(OC)cc2)on1	.	/	.	/
CCOCCCn1c(=S)[nH]c2cc(C(=O)NCCOC)ccc2c1=O	.	.	.	/
CCOc1ccc(/C=c2\sc3nc(-c4ccco4)nn3c2=O)cc1OCC	.	.	.	/
Cc1ccc2oc(C(=O)N(C)Cc3ccc(C)o3)c(C)c2c1	.	6.3µM	.	.
O=C(c1cc(-c2ccccn2)nc2ccc(Br)cc12)N1CCc2ccccc2C1	/	.	/	/
CCCN1C(=O)S/C(=C/c2ccc(N3CCOCC3)o2)C1=O	.	1µM	.	.
COc1ccc(C)cc1-n1nnnc1SCn1nnc2ccccc2c1=O	.	?	.	/
Cn1c2cc(C=O)sc2c2cnn(Cc3ccccc3F)c(=O)c21	/	/	/	.
CC(=O)NC(CC(=O)NC12CC3CC(CC(C3)C1)C2)c1ccccc1 (centres undefined)	.	.	.	/
Cc1ccc(CC(NC(=O)c2ccc(C)cc2)C(=O)O)cc1 (centres undefined)	.	/	.	/
Cn1c2cc(CO)sc2c2cnn(Cc3ccccc3F)c(=O)c21	/	/	/	.
CN(C)CCNc1ccc2nnn3c4ccc(O)cc4c(=O)c1c23	.	/	.	/
Cc1ccc(S(=O)(=O)Nc2ccc(O)c3ncccc23)cc1	.	.	.	/
CCN(CC)C(=S)NC(=O)Cc1ccccc1	.	.	.	/
O=C(c1ccc(CN2CCOCC2)cc1)N1CCN(c2cccc(Cl)c2)CC1	.	.	.	/
c1cncc(-c2nn3c(Cn4cnc5ccccc54)nnc3s2)c1	.	?	.	/
COc1ccc(CCC(=O)N2CCN(S(=O)(=O)c3ccc4ccccc4c3)CC2)cc1	.	0.79µM	.	.
CN(C)c1cnn(-c2ccccc2)c(=O)c1Cl	.	.	.	/
Cn1ccc2cc(S(=O)(=O)N3CCN(S(=O)(=O)c4c(F)cccc4F)CC3)ccc21	/	/	/	.
O=C(NCCN1CCCCCC1)C1CCC(CNS(=O)(=O)c2cccc3cccnc23)CC1 (centres undefined)	.	.	.	/
CC1CCN(C(=O)c2ccc(NS(=O)(=O)c3cccc4cccnc34)cc2)CC1	.	2.8µM	.	.
Nc1c(N(CCO)C(=O)C2CCCC2)c(=O)[nH]c(=O)n1Cc1ccccc1	.	/	.	/
C=CCn1c(=O)c2ccccc2n2c(SCc3cc(=O)n4ccsc4n3)nnc12	.	.	.	/
SMILES	IL2 activator	PKM2 activator	S-ASM inh	HeLa tox
CCc1cc2c(s1)c1cnn(Cc3ccccc3F)c(=O)c1n2C	/	/	/	?
Cc1ccccc1C(=O)NC1CCN(CC(=O)NCc2cccs2)CC1	.	.	.	/
CSc1cc2c(s1)c1cnn(Cc3ccccc3F)c(=O)c1n2C	/	/	/	.
CC(=O)Nc1ccc(NC(=O)CSc2nnc(CNc3ccc(F)cc3)n2CC2CCCO2)cc1 (centres undefined)	.	.	.	/
CCOc1cc(/C=C2/C(=O)ON=C2C)ccc1OCc1ccccc1	.	.	.	/
c1ccc(-c2nn3c(Cn4cnc5ccccc54)nnc3s2)cc1	.	3.2µM	.	.
CNC(=O)OCN1C(=O)C2CC=CCC2C1=O (centres undefined)	.	/	.	/
COc1cc2c(C(=O)NCc3ccc(C)o3)cn(CC(C)C)c(=O)c2cc1OC	.	14µM	.	.
Oc1ccc(-n2cccc2/C=N/n2cnnc2)cc1	.	.	.	/
S=C(c1ccc(-c2ccc(Cl)cc2Cl)o1)N1CCCC1	.	8.9µM	.	.
Cc1cc(C(=O)OCC(=O)N2CCOCC2)c2ccccc2n1	.	3.5µM	.	.
COCCNS(=O)(=O)c1ccc(C)c(C)c1C	.	.	.	/
CC(C)(C)C(=O)Nc1ccc(-c2nnc3n2CCCCC3)cc1	.	.	.	/
CC(=O)Nc1cc2c(s1)c1cnn(Cc3ccccc3F)c(=O)c1n2C	/	/	/	.
CCNC(=S)Nc1cc(C)ccn1	.	.	.	/
CC1CCC2(CC1)NC(=O)N(CC(=O)c1ccc(CNC(=O)C(C)(C)C)s1)C2=O (centres undefined)	.	/	.	/
